# From PubChem BioAssay AID1508601 (ICCB-Longwood Screening Facility, Harvard Medical School, 2020)
# Hit rate of the full screen: of about 5,700 compounds, about 85 (1%) were called active. Cut-off read from the data, not from the text of the source: active = p53-positive nuclei above about 36% (passing the limit was not always enough); inactive = the rest. Shown is part of a subset that was picked to be rich in actives.
# Tests used:
# [1] = nuclear p53 accumulation, HPV+ cells – imaging, p53-positive nuclei imaging, 24 h, 48 h (AID 1508601); conditions: 24/48 h
# [2] = molecular target: Cellular tumor antigen p53 (Homo sapiens) (UniProt P04637); assay: as above; conditions: 24/48 h, stronger effect = higher value
# Cellular tumor antigen p53 (Homo sapiens), sequence (P04637 whole entry, looked up): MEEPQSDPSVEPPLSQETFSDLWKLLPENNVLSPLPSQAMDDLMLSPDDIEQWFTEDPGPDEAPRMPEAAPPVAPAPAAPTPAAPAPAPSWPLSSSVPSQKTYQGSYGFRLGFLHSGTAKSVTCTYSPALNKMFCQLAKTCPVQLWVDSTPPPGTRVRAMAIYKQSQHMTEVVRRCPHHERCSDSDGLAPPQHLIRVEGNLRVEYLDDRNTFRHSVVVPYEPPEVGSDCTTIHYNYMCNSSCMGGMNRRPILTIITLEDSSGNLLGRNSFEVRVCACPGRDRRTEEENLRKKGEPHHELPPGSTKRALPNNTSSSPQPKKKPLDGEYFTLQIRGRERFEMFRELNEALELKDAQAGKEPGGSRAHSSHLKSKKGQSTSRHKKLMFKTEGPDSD
# [3] = measured here: cell number at 24 h, concentration not given here
# [4] = measured here: cell number at 48 h, concentration not given here
# [5] = measured here: p53 positive nuclei at 24 h, concentration not given here
# [6] = measured here: cell number at 24 h, Library stock concentration: 80 uM
# [7] = measured here: cell number at 24 h, Library stock concentration: 400 uM
# [8] = measured here: cell number at 24 h, Library stock concentration: 2 mM
# [9] = measured here: cell number at 24 h, Library stock concentration: 10 mM
# [10] = measured here: cell number at 48 h, Library stock concentration: 80 uM
# [11] = measured here: cell number at 48 h, Library stock concentration: 400 uM
# [12] = measured here: cell number at 48 h, Library stock concentration: 2 mM
# [13] = measured here: cell number at 48 h, Library stock concentration: 10 mM
# [14] = Library stock concentration: 80 uM
# [15] = Library stock concentration: 400 uM
# [16] = Library stock concentration: 2 mM
# [17] = Library stock concentration: 10 mM
# [18] = measured here: p53 positive nuclei at 24 h, Library stock concentration: 80 uM
# [19] = measured here: p53 positive nuclei at 24 h, Library stock concentration: 400 uM
# [20] = measured here: p53 positive nuclei at 24 h, Library stock concentration: 2 mM
# [21] = measured here: p53 positive nuclei at 24 h, Library stock concentration: 10 mM
compound,measurement,setting,value
COc1nccnc1-c1ccc2c(c1)OCO2,"nuclei count, normalised",[1]; [3],115%
same,"nuclei count, normalised",[1]; [4],114%
same,"p53-positive nuclei, normalised",[2]; concentration not given here,-0.145% (inactive)
same,"p53-positive nuclei, normalised",[2]; [5],-0.0884%
c1nc(-c2ccc3c(c2)OCCO3)c2sccc2n1,"nuclei count, normalised",[1]; [3],74.2%
same,"nuclei count, normalised",[1]; [4],38.4%
same,"p53-positive nuclei, normalised",[2]; concentration not given here,68.7% (active)
same,"p53-positive nuclei, normalised",[2]; [5],3%
NC(=O)c1ccc(-c2nc(-c3ccc4c(c3)OCCO4)c(-c3ccccn3)[nH]2)cc1,"nuclei count, normalised",[1]; [6],108%
same,"nuclei count, normalised",[1]; [7],108%
same,"nuclei count, normalised",[1]; [8],103%
same,"nuclei count, normalised",[1]; [9],105%
same,"nuclei count, normalised",[1]; [3],114%
same,"nuclei count, normalised",[1]; [10],111%
same,"nuclei count, normalised",[1]; [11],111%
same,"nuclei count, normalised",[1]; [12],103%
same,"nuclei count, normalised",[1]; [13],99.9%
same,"nuclei count, normalised",[1]; [4],116%
same,"p53-positive nuclei, normalised",[2]; [14],0.102% (inactive)
same,"p53-positive nuclei, normalised",[2]; [15],0.159% (inactive)
same,"p53-positive nuclei, normalised",[2]; [16],-0.0937% (inactive)
same,"p53-positive nuclei, normalised",[2]; [17],0.066% (inactive)
same,"p53-positive nuclei, normalised",[2]; concentration not given here,-0.0133% (inactive)
same,"p53-positive nuclei, normalised",[2]; [18],-0.0114%
same,"p53-positive nuclei, normalised",[2]; [19],0.0817%
same,"p53-positive nuclei, normalised",[2]; [20],-0.00675%
same,"p53-positive nuclei, normalised",[2]; [21],0.138%
same,"p53-positive nuclei, normalised",[2]; [5],-0.0284%
CC=C1NC(=O)C2CSSCCC=CC(CC(=O)NC(C(C)C)C(=O)N2)OC(=O)C(C(C)C)NC1=O (stereo not drawn),"nuclei count, normalised","[1]; measured here: cell number at 24 h, Library stock concentration: 3.33 mM",45.3%
same,"nuclei count, normalised","[1]; measured here: cell number at 48 h, Library stock concentration: 3.33 mM",13.5%
same,"p53-positive nuclei, normalised",[2]; Library stock concentration: 3.33 mM,138% (active)
same,"p53-positive nuclei, normalised","[2]; measured here: p53 positive nuclei at 24 h, Library stock concentration: 3.33 mM",79.1%
OC1CCC(Nc2ncc3nc(Nc4c(F)cc(F)cc4F)n(C4CCOC4)c3n2)CC1 (stereo not drawn),"nuclei count, normalised",[1]; [6],108%
same,"nuclei count, normalised",[1]; [7],111%
same,"nuclei count, normalised",[1]; [8],106%
same,"nuclei count, normalised",[1]; [9],114%
same,"nuclei count, normalised",[1]; [10],111%
same,"nuclei count, normalised",[1]; [11],111%
same,"nuclei count, normalised",[1]; [12],112%
same,"nuclei count, normalised",[1]; [13],113%
same,"p53-positive nuclei, normalised",[2]; [14],0.0644% (inactive)
same,"p53-positive nuclei, normalised",[2]; [15],-0.0934% (inactive)
same,"p53-positive nuclei, normalised",[2]; [16],-0.0819% (inactive)
same,"p53-positive nuclei, normalised",[2]; [17],-0.265% (inactive)
same,"p53-positive nuclei, normalised",[2]; [18],0.0898%
same,"p53-positive nuclei, normalised",[2]; [19],-0.0608%
same,"p53-positive nuclei, normalised",[2]; [20],-0.051%
same,"p53-positive nuclei, normalised",[2]; [21],-0.0545%
